The record followed here is PubChem BioAssay AID504408 (Broad Institute, 2011).

Molecules are shown by their SMILES. Screen size: about 300,000 compounds; about 5,200 (1.7%) were called active. Shown is part of a subset that was picked to be rich in actives. Values without a mark were called inactive.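 How the source made its calls: active means mean replicate activation of at least 50% with a set share of replicates each reaching 50%; inconclusive means only one of those two conditions met; inactive means mean below 50% and too few replicates reaching it.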

This assay is described as follows: HSF-1 response element luciferase induction – NIH3T3-HGL cells, MG132 stress, luminescence, single point, primary screen (AID 504408).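 Further: 0% = median of the neutral control wells and 100% = twice that signal.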 Conditions: NIH3T3-HGL HSF-1 luciferase reporter, MG132, 8 h; at 9 µM; stronger effect = higher value; 100% = twice DMSO control signal.
On to `O=C(NCc1cccnc1)c1cc(S(=O)(=O)N2CCOCC2)c(Cl)cc1Cl`, for which the activation is -12.2%.

As to `O=C(CSc1nnc(-c2ccccc2O)o1)NC1CCCCC1`, the activation was -7.41%.

As to `COCCCNC(=O)/C=C/c1ccc(OCc2c(F)cccc2Cl)cc1`, the activation was 0.816%.

For the molecule `Nc1nc(Nc2ccccc2)nc(NCCO)c1[N+](=O)[O-]`, the activation was 12.4%.

Take `COc1ccc(CNC(=O)C(=O)N2CCC3(CC2)OCCN3S(=O)(=O)c2ccc(C)cc2)cc1`: the activation is 2.08%.

Consider `Nc1ccc(C(=O)N2CCN(S(=O)(=O)c3ccc(Cl)cc3)CC2)cc1[N+](=O)[O-]`, for which the activation is 17.9%.

Take `Cc1nn2cc(-c3ccc(Cl)cc3)cnc2c1Br`: the activation is 58.7% (active).

As for `Cc1cc(C)cc(NC(=O)COc2coc(CN3CCN(c4ccccc4)CC3)cc2=O)c1`, the activation is 1.43%.

On to `O=C(COC(=O)c1ncc(Cl)c(Cl)c1Cl)NNC(=O)c1ccccc1`, for which the activation was 3.3%.

As to `COCCOC(=O)C1=C(C)N=c2s/c(=C\c3cccs3)c(=O)n2C1c1cccs1` (stereo not given), the activation is 20%.

For `COc1ccc(-c2cc(C(=O)n3cnc4ccccc43)c3ccccc3n2)cc1`, the activation was -1.65%.

Turning to `COc1cccc(/C=C/c2ccc3ccccc3n2)c1OC(C)=O`, the activation is -16.6%.

Consider `Cc1nnc(N/N=C/c2ccccn2)[nH]c1=O`, for which the activation was -18.5%.

In the case of `CC(Oc1ccc(F)cc1)C(=O)Nc1ccccc1C(=O)NC1CC1` (stereo not given), the activation is 6.2%.

For `CN1CCN(S(=O)(=O)c2ccc(Nc3ccc(F)cc3)nc2)CC1`, the activation was -7%.

Regarding `O=C(Nc1ncccc1O)c1ccc(C(=O)c2ccccc2)cc1`, the activation was -2.58%.

On to `CC(=O)c1sc(N/N=C\c2ccc(C)cc2)nc1C`, for which the activation was 38.3%.

For the molecule `COc1ccc(F)cc1S(=O)(=O)NCC(c1ccc2c(c1)OCO2)N1CCN(C)CC1` (stereo not given), the activation is 7.05%.

`CCOc1cc(N2CCOCC2)c(OCC)cc1NC(=O)COc1cccc2cccnc12`: the activation is -23%.

With `COc1ccc2c(c1)C(=O)Nc1cc(Cl)ccc1N2`, the activation was 12.2%.

Take `CCOC(=O)c1cccc(NC(=O)CCOc2ccccc2)c1`: the activation is 9.76%.

As to `Clc1ccc(COn2c(-c3ccc(Cl)cc3Cl)nc3ncccc32)cc1`, the activation is -4.74%.

On to `CCOC(=O)C1C(=O)C=C(c2ccc(OC)cc2)CC1c1ccco1` (stereo not given), for which the activation is 285% (active).

On to `O=C(Nc1ccccc1)OCc1cn(-c2ccc(Cl)cc2)nn1`, for which the activation was -2.71%.

Consider `COc1cccc(N2CC(NS(=O)(=O)c3cccs3)CC2=O)c1` (stereo not given), for which the activation was 2.81%.

With `CCc1cc(C(c2ccccc2OC)N2CCOCC2)c(NC(=O)c2ccccc2)s1` (stereo not given), the activation was 68.8% (active).

On to `COc1ccc(/C=C(\C#N)c2c[nH]c3ccccc23)cc1`, for which the activation was 69.3% (active).

With `Cc1ccc(Cc2nnc(SCC(=O)Nc3ccc(C)cc3C)[nH]c2=O)cc1`, the activation was 0.586%.

As to `Cc1sc2ncnc(N3CCC(C(=O)NNC(=O)c4ccc(F)cc4)CC3)c2c1C`, the activation was -17.9%.

Consider `O=C(c1cc2ccccc2s1)N1CCN(c2ccccn2)CC1`, for which the activation was -12%.

On to `c1ccc2[nH]c(-c3nc4ccccc4[nH]3)nc2c1`, for which the activation was 77.8% (active).

`Cn1cc([N+](=O)[O-])c(C(=O)Nc2ccc3c(c2)OCCO3)n1`: the activation is 48.7%.

Take `O=C(COC(=O)c1ccccc1Br)Nc1nnc(-c2ccccc2)o1`: the activation is -10.6%.

Turning to `COc1ccc(/C=C/C(=O)c2ccc(NS(=O)(=O)c3ccc(C)cc3)cc2)cc1O`, the activation was 200% (active).

With `C/[N+]([O-])=C\c1ccc([N+](=O)[O-])o1`, the activation is -2.43%.

For the molecule `Oc1ccc(-c2cccc(-c3ccc(O)cc3)c2)cc1`, the activation was 62% (active).

As to `COCCn1c(SCC(=O)Nc2ccccc2F)nc2c(c1=O)SCC2`, the activation was 54.8% (active).

As to `O=C(COC(=O)c1ccccn1)NNC(=O)c1ccc([N+](=O)[O-])cc1`, the activation is 5.44%.

For `Cc1nc(NC(=O)c2ccc3c(c2)OCCO3)ccc1Br`, the activation was 58.7% (active).

Regarding `O=C1[C@H]2[C@@H](c3ccc(Cl)cc3)N3C(=O)N(c4cccc(F)c4)C(=O)[C@@]3(Cc3ccccc3)[C@H]2C(=O)N1C1CCCCC1`, the activation was -0.394%.

For the molecule `CC(=O)Nc1cccc(C(=O)OCC(=O)Nc2nnc(-c3ccccc3)o2)c1`, the activation was -13.5%.

`Cc1ccc(S(=O)(=O)NC(C)C(=O)NCc2ccc(Cl)cc2)cc1` (stereo not given): the activation was 0.844%.

For `O=C(COC(=O)CNS(=O)(=O)c1ccc(F)c(F)c1F)NC1CCCC1`, the activation was -12.4%.

Turning to `Cc1cc(=O)oc2c(C)c(OCC(=O)NCCc3ccc(S(N)(=O)=O)cc3)ccc12`, the activation was -4.95%.

As to `Cc1cc(C)n2nc(C(=O)OCC(=O)N(CCC#N)c3ccc(F)cc3)nc2n1`, the activation was 12.7%.

On to `Cn1cccc1C(=O)OCC(=O)c1ccc(Br)s1`, for which the activation is -97.9%.

In the case of `Cc1cc(NC(=O)CSC2=NS(=O)(=O)c3cc(Cl)ccc3N2)no1`, the activation is 1.14%.

For `O=C1CN(c2nc(-c3ccccc3)c3cc(Br)ccc3n2)c2ccccc2N1`, the activation was -21.4%.

In the case of `Cc1nn(C)cc1/C=N/NC(=O)c1sc2ccccc2c1Cl`, the activation was 3.1%.

Consider `CN(CC(=O)Nc1cccc(F)c1)C(=O)C1CSC2(C)CCC(=O)N12` (stereo not given), for which the activation was 1.13%.

In the case of `O=C(NNc1ncnc2c1cnn2-c1ccccc1)c1ccco1`, the activation was 13.2%.

For the molecule `COc1ccc(NC(=O)CN(C)C(=O)c2cc(-c3ccc(C)o3)nc3ccccc23)cc1`, the activation was 19.7%.

With `COc1ccc(S(=O)(=O)N2CCOCC2)cc1NC(=O)COc1ccccc1`, the activation was -3.48%.

In the case of `COc1cccc(CC(=O)Nc2nc(-c3ccc(OC)c(OC)c3)cs2)c1`, the activation is 3.91%.

For `COc1ccc(/C=C/C(=O)OCC(=O)Nc2cccc(Oc3ccccc3)c2)c(OC)c1`, the activation is 35.6%.

Take `COc1ccc(-c2csc(Nc3ccccn3)n2)cc1`: the activation is 57.4% (active).

For `Cc1cccc(NC(=O)CSc2nc3[nH]ncc3c(=O)[nH]2)c1`, the activation is 7.39%.

For the molecule `CN(c1ccc(C(=O)N2CCc3ccccc3C2)cc1)S(C)(=O)=O`, the activation was 57.9% (active).

With `C=CCNC(=O)C1CC2c3ccccc3C1c1ccccc12` (stereo not given), the activation was 0.377%.

Consider `Cc1ccc(NC(=O)c2cnc(SCC(=O)NCC3CCCO3)n(C)c2=O)cc1` (stereo not given), for which the activation was 7.91%.
